Reference: PubChem BioAssay (NCI)
This is part of a sample that, as a whole, favours compounds with a hit. Of some 83,000 tested, about 20% had one in any assay.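 Growth was measured after 48 h exposure to one concentration of compound in 96-well plates. Values under 10 count as active.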 A number with no mark means an inactive call. Calls of active or inactive are those of the source.

Tests used:
Assay in all cases: NCI-60 one-dose screen, 48 h (100 = growth as untreated, 0 = no growth, -100 = all killed)
Settings in all cases: 10 µM unless noted
[1] = test system: SK-MEL-2 melanoma
[2] = test system: EKVX NSCLC
[3] = test system: SN12C renal
[4] = test system: TK-10 renal
[5] = test system: ACHN renal
[6] = test system: CAKI-1 renal
[7] = test system: A498 renal
[8] = test system: CCRF-CEM leukemia
[9] = test system: MOLT-4 leukemia
[10] = test system: SR leukemia
[11] = test system: RPMI-8226 leukemia
[12] = test system: OVCAR-8 ovarian
[13] = test system: OVCAR-5 ovarian
[14] = test system: OVCAR-4 ovarian
[15] = test system: SK-OV-3 ovarian
[16] = test system: IGROV1 ovarian
[17] = test system: OVCAR-3 ovarian
[18] = test system: HS 578T breast
[19] = test system: NCI/ADR-RES ovarian
[20] = test system: UO-31 renal

| Compound | growth [1] | growth [2] | growth [3] | growth [4] | growth [5] [%] | growth [6] | growth [7] | growth [8] | growth [9] | growth [10] | growth [11] | growth [12] | growth [13] | growth [14] | growth [15] | growth [16] | growth [17] | growth [18] | growth [19] | growth [20] [%] |
| --- | --- | --- | --- | --- | --- | --- | --- | --- | --- | --- | --- | --- | --- | --- | --- | --- | --- | --- | --- | --- |
| O=C1/C(=C2\SC(=S)N(C3CC3)C2=O)SC(=S)N1C1CC1 | 102% | 95.9% | 92.5% | 108% | 97 | 91.3% | 106% | 105% | 103% | 105% | 102% | 103% | 98.5% | 97.2% | 109% | 95.5% | 107% | 97.4% | 102% |  |
| Cc1nc2sc(C(=O)Nc3cccc(Br)c3C)c(N)c2cc1C(O)c1ccccc1 (centres undefined) | 29.7% | 39.7% | 8.12% (active) | 44.7% | 21.9 | 20.4% | -12.8% (active) | 17.2% | 12% | 7.47% (active) | 2.82% (active) | 12.2% | 32.3% | 47.1% | 11.4% | 15.5% | -2.75% (active) | 12.3% | 4.66% (active) |  |
| N#C/C(=C\c1ccc(-c2cccc(C(F)(F)F)c2)o1)c1ccccc1 | 98.9% | 67% | 90.2% | 150% | 85.2 | 69% | 102% | 97% | 89.7% | 86.3% | 90.9% | 101% | 96.9% | 79% | 84.7% |  | 95.6% | 86.7% | 101% |  |
| CCCCNc1nnc2n(Cc3ccccc3)c(=O)c3c4c(sc3n12)CCCC4 | 41.6% | 60.8% | 46% | 59.3% |  | 42.6% | 45.4% | 59.2% | 10.4% | 9.01% (active) | 34.4% | 46.2% | 106% | 71.7% | 62.5% | 46.7% | 49.2% | 71.5% | 55.7% |  |
| CN(CCCNC(=O)CCOCCOCCOCCNC(=O)Cc1ccc2ccc3cccc4ccc1c2c34)CCCNc1cc(-c2ccc3ccccc3c2)nc2ccccc12 | -70.4% (active) | -65.8% (active) | -75.3% (active) | -84.2% (active) |  | -82.4% (active) | -86.6% (active) | -78.6% (active) | -83.7% (active) | -74.8% (active) | -48.9% (active) | -37.4% (active) | -86.4% (active) | -90.6% (active) | -96.8% (active) | -43.8% (active) | -92% (active) |  | 8.51% (active) |  |
| COc1ccc(/C=C/C(=O)c2cc3c(N)c(C(=O)Nc4cccc(Cl)c4C)sc3nc2C)cc1 | 51.6% | 44.5% | 4.97% (active) | 28.7% | 17.7 | 13.2% | 4.47% (active) | 10.9% | 19% | 16.2% | -11.8% (active) | -8.6% (active) | 27.6% | 37% | 23.8% | 21.9% | 8.05% (active) | 6.35% (active) | -25.5% (active) |  |
| Cc1ccc(S(=O)(=O)OCCCOS(=O)(=O)c2ccc(C)cc2)cc1 | 101% | 99.7% | 98.1% | 109% | 96 | 68.3% | 106% | 79.1% | 62.5% | 82.4% | 76.2% | 90% | 125% | 100% | 115% | 76.1% | 107% | 99.8% | 116% |  |
| CC1(C)CC[C@]23CC[C@]4(C)[C@H](CC[C@@H]5[C@@]6(C)C/C(=C/c7ccncc7)C(=O)C(C)(C)[C@@H]6CC[C@]54C)[C@H]2[C@H]1OC3 | 80.9% | 92.3% | 76.7% | 97% | 91 | 66.4% | -3.63% (active) | 44.3% | 50.4% | 56.5% | 50% | 75.1% | 89.8% | 92.2% | 94.7% | 80.5% | 84.4% | 84.9% | 97.8% |  |
| CC1=CCC(OC(=O)C(C)(C)CC(O)(C(C)O)C(O)C2(C)C=CC(Cc3ccc(C(C)C)cc3)(C(C)C)CC2)(C(C)C)CC1 (centres undefined) | 110% | 98.3% | 105% | 86.4% | 102 | 94.6% | 76.2% | 79.2% | 94.1% | 99% | 108% | 104% | 94.9% | 102% | 107% | 95.5% | 102% | 101% | 98.2% |  |
| S=C(c1ccc2c(c1)OCO2)N1CCN(c2cccc(Cl)c2)CC1 | 71.7% |  | 50.7% | 53.3% | 34.6 | 15.5% | 33.3% | 18.8% | 30.9% | 11.9% | 24.6% | 38.8% | 44% | 46.3% | 20.6% | 37% | -33.7% (active) | -1.66% (active) | -13% (active) | 57.4 |
| O=C(Cn1nnc2ccccc21)N/N=C/c1c[nH]c2ccccc12 | 38.4% |  | 45.9% | 64.7% | 64.1 | 45.7% | 60.4% | 47.7% | 29.9% | 18.3% | 45% | 44.8% | 71.9% | 82% | 65.7% | 54.1% | 22.4% | 57.5% | 47.6% | 52.4 |
| CC(C)(C)n1cc(-c2ccnc(NCCNS(=O)(=O)c3ccc(O)cc3)c2)c(-c2cccc(O)c2)n1 | 108% |  | 98.3% | 116% | 98.2 | 103% | 88.8% | 92.7% | 95.1% | 88% | 80% | 96% | 97.1% | 94.1% | 116% | 112% | 114% | 97.6% | 107% | 91.2 |
